From PubChem BioAssay
Shown are actives, neighbours in structure and some others; about 3.4% of the full set was active somewhere.
FBW7 act: human FBW7 E3 ligase activation, primary screen; Q969H0; AlphaScreen FBW7–phospho-cyclin E peptide binding, activator screen; normalized activity (activation), % at 26.1 µM; 650,000 tested, 0.13% active; AID 1259310; in the data active = normalized activity above about 1.9%;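 note: purified mutant Fbw7 with reduced substrate affinity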
GPR151 ag: human GPR151 activation | PathHunter beta-arrestin GPR151 cells, luminescence | 650,000 tested, 1% active | activation, % at 11.2 µM | Q8TDV0; in the data active = activation above about 4.9%;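 note: 0% = median of compound wells and 100% = cells with positive control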
Target sequence (Q8TDV0 whole entry, looked up): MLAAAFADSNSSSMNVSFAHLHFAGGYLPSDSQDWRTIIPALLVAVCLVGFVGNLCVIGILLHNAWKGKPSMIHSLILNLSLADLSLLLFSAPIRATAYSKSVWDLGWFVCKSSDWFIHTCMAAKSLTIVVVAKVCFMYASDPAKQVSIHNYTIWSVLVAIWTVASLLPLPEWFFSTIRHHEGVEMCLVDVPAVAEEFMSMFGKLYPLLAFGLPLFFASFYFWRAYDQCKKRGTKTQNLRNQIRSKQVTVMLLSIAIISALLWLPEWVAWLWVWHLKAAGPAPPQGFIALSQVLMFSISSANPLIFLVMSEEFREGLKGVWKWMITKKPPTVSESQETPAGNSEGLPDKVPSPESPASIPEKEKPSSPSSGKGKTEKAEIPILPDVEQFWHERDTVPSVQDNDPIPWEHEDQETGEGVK
TEAD-YAP inh: TEAD-YAP interaction inhibition; HEK-TIYL cells, TEAD-Gal4/YAP UAS-luciferase luminescence; inhibition, % at 9.12 µM; 640,000 tested, 1.4% active; in the data active = inhibition above about 32%;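 note: 0% = median of test compound wells and 100% = reference inhibitor wells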
MITF inh: human MITF inhibition, primary screen. AlphaScreen MITF homodimerization, bead proximity signal. inhibition, % at 2.6 µM. 650,000 tested, 0.91% active; in the data active = inhibition above about 50%;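 note: 0% = vehicle wells with protein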
* marks the source's active call; other numbers are inactive results.

SMILES | FBW7 act | GPR151 ag | TEAD-YAP inh | MITF inh
C=CCNC(=O)C1CC(Cc2cccc3ccccc23)=NO1 (stereo unspecified) | 0 | -1 | -78 | 25
c1ccc(Nc2cc(-c3ccnc(Nc4ccccc4)c3)ccn2)cc1 | 0 | -1 | 38* | 11
O=C(Nc1ccccc1Cl)c1cc(S(=O)(=O)NCc2ccccc2Cl)ccc1F | 0 | 2 | 3 | 3
COc1cc(OC)cc(C(=O)N2CCc3cc(OC)c(OC)cc3C2COc2ccccc2OC)c1 (stereo unspecified) | 0 | -1 | 6 | 10
COc1ccc(/C=N/Nc2ncnc3nc[nH]c23)cc1 | 0 | -2 | 58* | 11
CCCCN(C)c1nnc(NC(=O)Nc2ccccc2OC)s1 | 0 | 1 | -14 | 1
CCc1cccc(C)c1NC(=O)CCC(=O)O | 0 | -1 | -3 | -2
COc1cc2nc(-c3ccc(C(=O)NC4CC4)cc3)nc(Nc3ccc(Oc4ccccc4)cc3)c2cc1OC | 3.7* | 1 | 35* | -7
COCCNC(=O)c1ccc(-n2c(SCc3ccc(Cl)cc3)nc3ccccc3c2=O)cc1 | 0 | -1 | 9 | -10
Cc1cc2c(cc(C(=O)NCCc3ccccc3)n2C)s1 | 0 | -8 | 58* | 5
CCCN(CCC)Cc1c(C(=O)N/N=C/c2ccc(O)cc2O)nnn1-c1nonc1N | 0 | 0 | 71* | 36
Cc1ccc2nc(-c3cc(N)cc(N)c3)oc2c1 | 0 | -3 | 56* | 9
CCN(CC)C(=O)C1CCCN(c2nc(NCCCN3CCCC3=O)c3ncn(-c4ccccc4)c3n2)C1 (stereo unspecified) | 0 | 3 | 36* | 8
COc1cccc(NC(=O)CSc2nc(NC3CCCCC3)c3ccccc3n2)c1 | 0 | 1 | 44* | 14
Cc1cc[n+](CC(=O)c2ccc([N+](=O)[O-])cc2)c2ccccc12 | 0 | 1 | 23 | -7
Clc1ccc(-n2ncc3c(Nc4ccc(Br)cc4)ncnc32)cc1 | 0 | 1 | 42* | -2
CC(O)CNC(=O)C1CCN(Cc2ccc(OCc3ccccc3)cc2)CC1 (stereo unspecified) | 1 | 1 | -14 | 34
COc1ccc(-c2nc3ncnc(Nc4cc(OC)c(OC)c(OC)c4)c3[nH]2)cc1 | 0 | -3 | 50* | 4
CCOc1ccc(-c2nc(-c3ccccn3)no2)cc1 | 0 | -8 | 98* | 6
Cc1ccc(NC(=O)Cn2nnc(-c3ccccc3NC(=O)c3cccs3)n2)cc1 | 0 | 2 | 54* | 2
Cc1ccnc(NC(c2ccc3c(c2)OCO3)c2ccc3cccnc3c2O)c1 (stereo unspecified) | 0 | 1 | 82* | 28
CCCCNc1nc(SCC(=O)Nc2ccc(OCC)cc2)nc2ccccc12 | 0 | 1 | 17 | 2
COC(=O)c1ccsc1NC(=O)c1ccc(S(=O)(=O)N(C)C2CCCCC2)cc1 | 0 | 1 | 3 | -1
O=C(N/N=C/c1ccccc1O)/C(=C/c1ccccc1)NC(=O)c1ccccc1 | 0 | 2 | 6 | 3
OCCNc1nc(Nc2ccccc2)nc2c1ncn2-c1ccccc1 | 0 | -1 | 50* | 7
SMILES | FBW7 act | GPR151 ag | TEAD-YAP inh | MITF inh
Clc1ccc(COc2ccccc2C2N(c3ccccc3)N=C(c3ccccc3)N2c2ccccc2)cc1 (stereo unspecified) | 0 | 0 | 85* | 20
C=CCOc1ccccc1CNc1cccc(C(=O)O)c1 | 0 | -2 | 2 | 17
COc1cc(NC(=O)Cc2ccc(F)cc2)ccc1N1CCCCC1=O | 0 | 0 | 10 | 18
O=C(NC1CCCCC1)c1cc(-c2ccccc2)on1 | 0 | 0 | -47 | 1
Cc1csc(NC(=O)CN2CCC(c3ccncc3)CC2)n1 | 0 | 0 | 45* | 3
O=C1CCCN1CCCNc1nc(-c2cccs2)nc2c1ncn2-c1ccsc1 | 0 | -1 | 55* | 14
Nc1cccc(-c2cc(NCCN3CCOCC3)ncn2)c1 | 0 | -2 | -8 | -10
CCN1/C(=C/c2ccc3cc(C)ccc3[n+]2C)C=Cc2cc(C)ccc21 | -1 | -1 | 83* | 47
CC(NC(=O)c1ccc(N(Cc2ccccc2)S(C)(=O)=O)cc1)c1ccccc1 (stereo unspecified) | 0 | 1 | 0 | -1
COc1ccc(OC)c(/C=C(\NC(=O)c2ccccc2)C(=O)N/N=C/c2cccc(O)c2)c1 | 2.5* | -2 | -4 | 7
Cc1ccc(-n2c(C)cc(C(=O)COC(=O)c3ccc[nH]c3=O)c2C)cc1 | 0 | 0 | -30 | 10
COc1cccc(C2=N/C(=C\c3ccc(C)o3)C(=O)O2)c1 | 0 | 4 | 10 | -1
c1ccc(-n2cnc3c(NCc4nc5ccccc5[nH]4)nc(Nc4ccc5ncccc5c4)nc32)cc1 | 23* | -3 | 16 | 1
O=S(=O)(c1ccc(Cl)c(Cl)c1)N1CCc2ccccc21 | 0 | 1 | 14 | -7
Cc1cc(N2CCCC2)c(C)cc1/C=C\[N+](=O)[O-] | 0 | 1 | 54* | -3
O=C(NCc1ccncc1)c1ccc2cncc(-c3ccccc3)c2n1 | 0 | 0 | 71* | 4
O=[N+]([O-])c1ccccc1OCCOCCn1cncn1 | 0 | 0 | -3 | 3
COc1cccc(/C=N/NC(=O)c2cc3ccccc3cc2O)c1O | 0 | -6 | 53* | 24
O=C1CCCN1CCCNc1nc(-c2ccccc2)nc2c1ncn2-c1ccccc1 | 0 | 3 | 33* | 2
COc1cc(CC(=O)OCC(=O)c2ccc3c(c2)OCCO3)cc(OC)c1OC | 0 | 2 | 52* | -5
O=c1ncn(C2OC(CO)C(O)C2O)c(=O)[nH]1 (stereo unspecified) | 0 | 0 | 74* | 0
Cc1nc(C#N)c(N/N=C/C=C/c2ccccc2)o1 | 0 | -2 | -66 | 10
O=C(Nc1c(F)cccc1F)c1ccccc1Cl | 0 | -1 | -22 | 13
CN(C)S(=O)(=O)c1cccc(C(=O)c2c(-c3ccccc3)cc3ccccn23)c1 | 0 | 2 | -5 | 4
CCOC(=O)c1c(C)[nH]c(C)c1C(=O)COC(=O)c1ccc2[nH]c(C)c(C)c2c1 | 0 | -1 | 66* | -6
SMILES | FBW7 act | GPR151 ag | TEAD-YAP inh | MITF inh
O=C(NC1CC1)c1ccc(-c2nc(NCCc3ccc(O)cc3)c3ncn(-c4ccsc4)c3n2)cc1 | 0 | 1 | 58* | 6
CC1Cc2ccccc2N1c1ncnc(N)c1[N+](=O)[O-] (stereo unspecified) | 0 | -2 | 81* | 19
CC(=O)c1ccccc1NC(=O)c1ccc(F)cc1F | 0 | 0 | -6 | -12
CCCNc1ccnc(Nc2ccc(-n3ccnc3)cc2)n1 | 0 | 0 | -26 | -6
COc1ccc(CNC(=O)N2CCN(Cc3nc(-c4ccco4)cs3)CC2)cc1OC | 0 | 2 | 54* | 0
O=S(=O)(NC(=S)NC1CCCCC1)c1ccc(F)cc1 | 0 | 0 | 2 | 16
c1ccc2[nH]c(CNc3nc(Nc4ccncn4)nc4c3ncn4-c3ccsc3)nc2c1 | 0 | -2 | 82* | -1
CNC(=O)c1ccccc1Nc1cc(NC(=O)Cc2ccccc2OC)ncc1C(F)(F)F | 0 | -1 | 83* | 18
COc1ccc(NC(=O)COc2ccc(-c3ccccc3)cc2)c([N+](=O)[O-])c1 | 0 | 0 | 5 | 9
